# In PMC12864922, “TDP-43 directly inhibits mRNA accumulation in neurites through modulation of mRNA stability”:
# The full ranking holds about 9,900 sequences; the median of “r (bound/input frequency ratio)” is about 0.7, and the highest 2% start at about 6.5. The full list was thinned out, with the highest values kept by preference.
# B1: ENSMUSG00000029636.242|Wasf3 (ssRNA)
# RNA: GGGAGUUCUACAGUCCGACGAUCGCUUCGAUAUCCGCAUGCUACAUUGUGUCAGUUGACAGGGAAUGCCUGUGGGAUAAUUAAAAAUGGUUUUUGCUCAUGAGUUUGGGAUGUCACCCAGCCGCCCACAUCGCCUGCUAUGUGUGUGGACGCCUGUCCGCUUGGCCAGCUAUCCUGUAACACCUGCCAGUAGUAGGUUUUCCUCAUGUCACUAUGACAGUGAAAGCCCAUGUGCAAGCCCCUCCCUACGCCCUGCUUUGGCGUGUGUCUGAGUGCUCUGUGCUGCGCCAUGGCCAUCCUGGAGCUCUUGCGGUCGCACUAGUGUGGAAUUCUCGGGUGUCAAGG
# B2: ENSMUSG00000028439.73|Fam219a|190:194 (ssRNA)
# RNA: GGGAGUUCUACAGUCCGACGAUCGCUUCGAUAUCCGCAUGCUAGUAAGCGUUGGGUGAAGGGAUCACAGGGCCGGAAGGUUGGCCCCAGCCAGUGAAGCCAUGAAUCCCCCCCAAGCCCGGCUUGGAAAGGAAGGAAAGGGGUUUUGAGAAGAAAAGGAUCCAAGCAAUGGGGGCAGUUCUCACACCUCAGAGCCCCUCUCCCCAAACCCUGUGCCAGCCCAUAUACCUAUUACACAUUUCCCCUCAUCUCCAGAUGGGAAGCCUGGCAGCGCUGUCCAAAGGGAUACUGUCUCUCCAUUAGACUCUUGCGGUCGCACUAGUGUGGAAUUCUCGGGUGUCAAGG
# B3: ENSMUSG00000028439.185|Fam219a|1:16;18:35;45:52 (ssRNA)
# RNA: GGGAGUUCUACAGUCCGACGAUCGCUUCGAUAUCCGCAUGCUAACACACAUACACACACCCACACACACACACACACAUGUACCCGACACACACAUGAGCCUAUCUGUCCAGGGAACCAGAUUGGUGUCCGAGAUGAGGAAAUGGCUGUGGCCUGGGAAAUCAGUGAGAGGCCGCUUGGGAAUGAGAAUGCAGUGGACUGAAAGCACAGCCUGGCCAUCUGGAACCUGGGUUCUGGUCCCAGCCUCGGCAUUCUCCCUGAGCUCCUAAGCAAUUCCCAGGCUUCUCUAGGGCUUCAGUUCUCACUCUUGCGGUCGCACUAGUGUGGAAUUCUCGGGUGUCAAGG
# B4: ENSMUSG00000061578.502|Ksr2|17:22;189:195 (ssRNA)
# RNA: GGGAGUUCUACAGUCCGACGAUCGCUUCGAUAUCCGCAUGCUAAGUGCUGGGAUUAAAGCACACAACCACCAUUGCAAUCUUGAACUCUUGACCAAUAGAAAUCCUAGACUAGUGUUGCUAGGCAACUGACUGUAUUCAGGACACCCAGGGUGGGAGGUGGAUGGAGCUCUUGCCUAACACACACCAAGCCCCAAGUUCCAUCCCCAGUCCCACACAAACCAGAUAUGAUGCACACACCCUAUGUCCCCCACACACGAGAGAGCUGGAGGCAGGAGGAUCAGAAGUUCAGGGCCAUCCUUAAUCUCUUGCGGUCGCACUAGUGUGGAAUUCUCGGGUGUCAAGG
# B5: ENSMUSG00000028439.184|Fam219a (ssRNA)
# RNA: GGGAGUUCUACAGUCCGACGAUCGCUUCGAUAUCCGCAUGCUAUGUGCGUGUGUGUAUGUGUGUGCGUGUGUGUGUGUGUGUGUUGUACCCGAGUGUGUGUUGAGCCUAUCUGUCCAGGGAACCAGAUUGGUGUCCGAGAUGAGGAAAUGGCUGUGGCCUGGGAAAUCAGUGAGAGGCCGCUUGGGAAUGAGAAUGCAGUGGACUGAAAGCACAGCCUGGCCAUCUGGAACCUGGGUUCUGGUCCCAGCCUCGGCAUUCUCCCUGAGCUCCUAAGCAAUUCCCAGGCUUCUCUAGGGCUUCAGCUCUUGCGGUCGCACUAGUGUGGAAUUCUCGGGUGUCAAGG
# B6: ENSMUSG00000061578.500|Ksr2|29:34;201:207 (ssRNA)
# RNA: GGGAGUUCUACAGUCCGACGAUCGCUUCGAUAUCCGCAUGCUACUCUGCCUCCCAAGUGCUGGGAUUAAAGCACACAACCACCAUUGCAAUCUUGAACUCUUGACCAAUAGAAAUCCUAGACUAGUGUUGCUAGGCAACUGACUGUAUUCAGGACACCCAGGGUGGGAGGUGGAUGGAGCUCUUGCCUAACACACACCAAGCCCCAAGUUCCAUCCCCAGUCCCACACAAACCAGAUAUGAUGCACACACCCUAUGUCCCCCACACACGAGAGAGCUGGAGGCAGGAGGAUCAGAAGUUCAGGCUCUUGCGGUCGCACUAGUGUGGAAUUCUCGGGUGUCAAGG
# B7: ENSMUSG00000028439.185|Fam219a (ssRNA)
# RNA: GGGAGUUCUACAGUCCGACGAUCGCUUCGAUAUCCGCAUGCUAUGUGUGUAUGUGUGUGCGUGUGUGUGUGUGUGUGUUGUACCCGAGUGUGUGUUGAGCCUAUCUGUCCAGGGAACCAGAUUGGUGUCCGAGAUGAGGAAAUGGCUGUGGCCUGGGAAAUCAGUGAGAGGCCGCUUGGGAAUGAGAAUGCAGUGGACUGAAAGCACAGCCUGGCCAUCUGGAACCUGGGUUCUGGUCCCAGCCUCGGCAUUCUCCCUGAGCUCCUAAGCAAUUCCCAGGCUUCUCUAGGGCUUCAGUUCUCACUCUUGCGGUCGCACUAGUGUGGAAUUCUCGGGUGUCAAGG
# B8: ENSMUSG00000028439.188|Fam219a (ssRNA)
# RNA: GGGAGUUCUACAGUCCGACGAUCGCUUCGAUAUCCGCAUGCUAUGUGUGUGUGUGUGUGUUGUACCCGAGUGUGUGUUGAGCCUAUCUGUCCAGGGAACCAGAUUGGUGUCCGAGAUGAGGAAAUGGCUGUGGCCUGGGAAAUCAGUGAGAGGCCGCUUGGGAAUGAGAAUGCAGUGGACUGAAAGCACAGCCUGGCCAUCUGGAACCUGGGUUCUGGUCCCAGCCUCGGCAUUCUCCCUGAGCUCCUAAGCAAUUCCCAGGCUUCUCUAGGGCUUCAGUUCUCACAACUGGAAAAUAAAGAGCUCUUGCGGUCGCACUAGUGUGGAAUUCUCGGGUGUCAAGG
# B9: ENSMUSG00000028439.184|Fam219a|6:22;24:41;51:58 (ssRNA)
# RNA: GGGAGUUCUACAGUCCGACGAUCGCUUCGAUAUCCGCAUGCUAUGUGCCACACACAUACACACACCCACACACACACACACACAUGUACCCGACACACACAUGAGCCUAUCUGUCCAGGGAACCAGAUUGGUGUCCGAGAUGAGGAAAUGGCUGUGGCCUGGGAAAUCAGUGAGAGGCCGCUUGGGAAUGAGAAUGCAGUGGACUGAAAGCACAGCCUGGCCAUCUGGAACCUGGGUUCUGGUCCCAGCCUCGGCAUUCUCCCUGAGCUCCUAAGCAAUUCCCAGGCUUCUCUAGGGCUUCAGCUCUUGCGGUCGCACUAGUGUGGAAUUCUCGGGUGUCAAGG
# B10: ENSMUSG00000028439.186|Fam219a (ssRNA)
# RNA: GGGAGUUCUACAGUCCGACGAUCGCUUCGAUAUCCGCAUGCUAUAUGUGUGUGCGUGUGUGUGUGUGUGUGUUGUACCCGAGUGUGUGUUGAGCCUAUCUGUCCAGGGAACCAGAUUGGUGUCCGAGAUGAGGAAAUGGCUGUGGCCUGGGAAAUCAGUGAGAGGCCGCUUGGGAAUGAGAAUGCAGUGGACUGAAAGCACAGCCUGGCCAUCUGGAACCUGGGUUCUGGUCCCAGCCUCGGCAUUCUCCCUGAGCUCCUAAGCAAUUCCCAGGCUUCUCUAGGGCUUCAGUUCUCACAACUGCUCUUGCGGUCGCACUAGUGUGGAAUUCUCGGGUGUCAAGG
# B11: ENSMUSG00000028439.187|Fam219a|6:23;33:40 (ssRNA)
# RNA: GGGAGUUCUACAGUCCGACGAUCGCUUCGAUAUCCGCAUGCUAUGUGCCACACACACACACACACAUGUACCCGACACACACAUGAGCCUAUCUGUCCAGGGAACCAGAUUGGUGUCCGAGAUGAGGAAAUGGCUGUGGCCUGGGAAAUCAGUGAGAGGCCGCUUGGGAAUGAGAAUGCAGUGGACUGAAAGCACAGCCUGGCCAUCUGGAACCUGGGUUCUGGUCCCAGCCUCGGCAUUCUCCCUGAGCUCCUAAGCAAUUCCCAGGCUUCUCUAGGGCUUCAGUUCUCACAACUGGAAAAUCUCUUGCGGUCGCACUAGUGUGGAAUUCUCGGGUGUCAAGG
# B12: ENSMUSG00000061578.501|Ksr2|23:28;195:201 (ssRNA)
# RNA: GGGAGUUCUACAGUCCGACGAUCGCUUCGAUAUCCGCAUGCUACUCCCAAGUGCUGGGAUUAAAGCACACAACCACCAUUGCAAUCUUGAACUCUUGACCAAUAGAAAUCCUAGACUAGUGUUGCUAGGCAACUGACUGUAUUCAGGACACCCAGGGUGGGAGGUGGAUGGAGCUCUUGCCUAACACACACCAAGCCCCAAGUUCCAUCCCCAGUCCCACACAAACCAGAUAUGAUGCACACACCCUAUGUCCCCCACACACGAGAGAGCUGGAGGCAGGAGGAUCAGAAGUUCAGGGCCAUCCUCUUGCGGUCGCACUAGUGUGGAAUUCUCGGGUGUCAAGG
# B13: ENSMUSG00000028439.187|Fam219a (ssRNA)
# RNA: GGGAGUUCUACAGUCCGACGAUCGCUUCGAUAUCCGCAUGCUAUGUGCGUGUGUGUGUGUGUGUGUUGUACCCGAGUGUGUGUUGAGCCUAUCUGUCCAGGGAACCAGAUUGGUGUCCGAGAUGAGGAAAUGGCUGUGGCCUGGGAAAUCAGUGAGAGGCCGCUUGGGAAUGAGAAUGCAGUGGACUGAAAGCACAGCCUGGCCAUCUGGAACCUGGGUUCUGGUCCCAGCCUCGGCAUUCUCCCUGAGCUCCUAAGCAAUUCCCAGGCUUCUCUAGGGCUUCAGUUCUCACAACUGGAAAAUCUCUUGCGGUCGCACUAGUGUGGAAUUCUCGGGUGUCAAGG
# B14: ENSMUSG00000028439.189|Fam219a (ssRNA)
# RNA: GGGAGUUCUACAGUCCGACGAUCGCUUCGAUAUCCGCAUGCUAUGUGUGUGUGUUGUACCCGAGUGUGUGUUGAGCCUAUCUGUCCAGGGAACCAGAUUGGUGUCCGAGAUGAGGAAAUGGCUGUGGCCUGGGAAAUCAGUGAGAGGCCGCUUGGGAAUGAGAAUGCAGUGGACUGAAAGCACAGCCUGGCCAUCUGGAACCUGGGUUCUGGUCCCAGCCUCGGCAUUCUCCCUGAGCUCCUAAGCAAUUCCCAGGCUUCUCUAGGGCUUCAGUUCUCACAACUGGAAAAUAAAGAGUAGCUGCUCUUGCGGUCGCACUAGUGUGGAAUUCUCGGGUGUCAAGG
# Target: TDP-43 (Homo sapiens, UniProt Q13148 1-414)
# Sequence (Q13148 whole entry): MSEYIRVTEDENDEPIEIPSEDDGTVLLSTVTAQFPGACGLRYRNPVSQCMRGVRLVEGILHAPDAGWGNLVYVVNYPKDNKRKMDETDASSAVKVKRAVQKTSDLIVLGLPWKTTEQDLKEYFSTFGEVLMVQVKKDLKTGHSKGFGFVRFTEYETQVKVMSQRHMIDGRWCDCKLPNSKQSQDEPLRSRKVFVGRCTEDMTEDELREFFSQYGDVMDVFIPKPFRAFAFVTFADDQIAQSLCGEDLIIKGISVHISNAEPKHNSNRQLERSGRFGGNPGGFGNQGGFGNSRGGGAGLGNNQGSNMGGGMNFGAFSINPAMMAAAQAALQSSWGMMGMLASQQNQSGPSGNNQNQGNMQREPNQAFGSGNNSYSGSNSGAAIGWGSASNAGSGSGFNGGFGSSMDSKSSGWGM
# Assay: RNA Bind-n-Seq with designed 260-mer pool; 25 mM Tris-HCl, 150 mM KCl, 3 mM MgCl2, BSA (printed 500 mg/mL), 20 units/mL SUPERase IN; pH not stated; 500 nM RNA pool, 1 h, 4 C; TDP-43 5, 50, 500 nM; high values mean tight binding
# Settings: protein: recombinant; tags: SBP (GST cleaved off with PreScission; pGEX-GST-SBP)
# In short: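 The incubation lasted 1 h at 4 °C and used 500 nM of an in vitro-transcribed 260-nt 3′ UTR oligo pool with recombinant SBP-tagged TDP-43 at 5, 50 or 500 nM immobilized on streptavidin beads. It took place in 25 mM Tris-HCl, 150 mM KCl, 3 mM MgCl2, BSA and SUPERase IN. Bound RNA was washed, eluted with biotin, converted to cDNA, PCR-amplified and sequenced to give R, each oligo's normalized abundance in the bound sample divided by that in input. Two independent protein batches provided the duplicates.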
row,Binder,binding signal
1,B1,0.663 R (bound/input frequency ratio)
2,B2,0.449 R (bound/input frequency ratio)
3,B3,2.5 R (bound/input frequency ratio)
4,B4,3.46 R (bound/input frequency ratio)
5,B5,7.33 R (bound/input frequency ratio)
6,B6,3.25 R (bound/input frequency ratio)
7,B7,7.73 R (bound/input frequency ratio)
8,B8,4.17 R (bound/input frequency ratio)
9,B9,2.43 R (bound/input frequency ratio)
10,B10,6.13 R (bound/input frequency ratio)
11,B11,1.44 R (bound/input frequency ratio)
12,B12,6.59 R (bound/input frequency ratio)
13,B13,6.68 R (bound/input frequency ratio)
14,B14,1.86 R (bound/input frequency ratio)
